The values below come from PubChem BioAssay (NCATS).

A short description of test [1]: qHTS to identify inhibitors of the type 1 interferon - major histocompatibility complex class I in skeletal muscle: primary screen against the NCATS LOPAC collection (AID 1347405).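 Note: human myoblasts with HiBiT tag on endogenous HLA-B stimulated by IFN-beta; lytic HiBiT luminescence reporting HLA-B protein level.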 Note: potency is the fitted concentration of half-maximal effect. The method in brief: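 HLA-B HiBiT myoblasts, IFN-b 4 ng/ml, dexamethasone-free medium; compounds 7-pt 1:4.3 titration, top 46 uM final; 24 h at 37 C; Nano-Glo HiBiT lytic reagent, 10 min RT, luminescence.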

A short description of test [2]: qHTS to identify inhibitors of the type 1 interferon - major histocompatibility complex class I in skeletal muscle: primary screen against the NCATS Pharmaceutical Collection (AID 1347407).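 Note: luminescence of HiBiT knocked into endogenous HLA-B as interferon-induced MHC class I level.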 Note: potency is the fitted concentration of half-maximal effect. Summed up:
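Luminescence from HiBiT-tagged endogenous HLA-B*08:01 served as the read-out of IFN-beta-induced MHC class I in CRISPR-engineered C25cl48 myoblasts. Cells received 4 ng/ml IFN-beta plus compound (high final 46 uM, […]) for 24 h.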

Test [3] in a line: qHTS for inhibitors of adenylyl cyclases using a fission yeast platform: a pilot screen against the NCATS LOPAC library (AID 1347410). The method in brief:
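Fission yeast qHTS: CHP2027 cells (AC9-GNAS-PDE4D2, fbp1-GFP), 5x10^6 cells/mL working density, EMM + His/Lys/Ura; LOPAC at up to 57 µM final; 18 h dark, 30C; GFP by laser cytometry. DPI positive control, DMSO vehicle.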

Test [4] concerns the target Protein phosphatase 1D (Homo sapiens) (UniProt O15297). As to the kind of experiment: RapidFire Mass Spectrometry qHTS Assay for Modulators of WT P53-Induced Phosphatase 1 (WIP1) (AID 1347424).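 Note: amount of dephosphorylated VEPPL-S-QETFS peptide product formed by WIP1; series mostly up to about 63 µM.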 Summed up: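 Mass-spectrometric measurement of dephosphorylated peptide after a 5 min room-temperature reaction of 10 nM WIP1 with 2 uM phosphopeptide, following 1 h compound preincubation in 30 mM MgCl2 buffer.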

The target is the same in test [5]. As to the kind of experiment: Rhodamine-PBP qHTS Assay for Modulators of WT P53-Induced Phosphatase 1 (WIP1) (AID 1347425). The method in brief:
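WIP1 (5 nM final) was preincubated with compound for 1 hour at room temperature. It then dephosphorylated 10 uM VEPPL-pS-QETFS peptide in Tris-HCl pH 7.5 with 30 mM MgCl2. Released Pi was detected by 10 uM Rh-PBP fluorescence (ex 525/em 598 nm) read at 1-min intervals for 11 min, as delta f1 - f0.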

Test [6] can be described thus: Validation qHTS assay for inhibitors of Activation Induced Cytidine Deaminase (AID): UDG Counterscreen signal (AID 1347427). The method in brief: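 Fluorescence at 560 nm excitation, 665 nm emission reports UDG signal after 250 mM NaOH (2x) addition and 30 min. Enzymes (AID 1 uM, UDG 2 U/mL, at 4/3x) preincubated 10 min with compound, then 4 h with 4x 250 nM DJC20/DJC23 substrate at room temperature.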

The target in test [7] is Single-stranded DNA cytosine deaminase (Homo sapiens) (UniProt Q9GZX7). The experiment in a line: Validation qHTS assay for inhibitors of Activation Induced Cytidine Deaminase (AID): AID signal (AID 1347429). Summed up:
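AID+UDG coupled FRET deamination; cpds up to 114 uM final; DJC20/DJC23 substrate, 4 hr RT; NaOH stop, 30 min RT; read Ex 540/Em 590.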

Test [8] in a line: Primary qHTS for inhibitors of La Crosse Virus (LACV) - induced cell death in SH-SY5Y cells (AID 1508616).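 Note: top concentration of the series differs between compounds; higher means more rescue of cells from virus-induced death.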 Summed up: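 Cytopathicity rescue screen: compounds pinned onto SH-SY5Y cells, which are then infected with LACV (MOI 0.01) and held 6 days at 37C. Percent activity is scaled between infected DMSO control and uninfected DMSO control.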
Test [9] is described as follows: qHTS to identify inhibitors of the type 1 interferon - major histocompatibility complex class I in skeletal muscle: primary screen against the NCATS Mechanism Interrogation Plate v5.0 (MIPE) Libary (AID 1347411). Note: nearly all actives have a fitted effect of over 65% in size. Note: potency is the fitted concentration of half-maximal effect. The method in brief:
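HLA-B HiBit myoblasts, dexamethasone-free medium + 4 ng/ml IFN-b, 24 h compound, 11-pt 1:3 from 46 uM final. Readout: Nano-Glo HiBiT lytic luminescence after 10 min lysis, RT.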

A short description of test [10]: Cytotoxicity qHTS for assessment of Hepg2 cells membrane integrity screened against the NCATS CANVASS Library (AID 1347387). Summed up:
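LDH release read by fluorescence (560 nm ex/590 nm em) after CytoTox-ONE addition and 10 min RT; signal tracks lysed cells. HepG2, 2000 cells/well, plated overnight; compound 5 hr, 37C, 5% CO2, final 0.59 nM - 46 uM, 11 points.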

Test [11] in a line: qHTS for Activators of p53 Stress Response Pathway screened against the NCATS CANVASS Library (AID 1347388). The method in brief:
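p53RE-bla HCT-116 cells (4000/well) were plated 5 h at 37C, exposed to compounds for 16 h at 37C over an 11-point concentration series, then loaded with CCF4 for 2 h at room temperature; 460/530 nm emission ratio read.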

Test [12] in a line: qHTS assay for small molecule disruptors of mitochondrial membrane potential screened against the NCATS CANVASS Library (AID 1347389). Note: series mostly up to about 46 µM; nearly all actives have a fitted effect of over 60% in size. The method in brief:
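Red/green fluorescence ratio read-out: J-aggregates ex 540/em 590 nm, monomers ex 490/em 535 nm. HepG2, 1 hr compound treatment, then 30 min Mito-MPS dye at 37C. 11-pt qHTS concentration series.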

A short description of test [13]: Secretion counterscreen for inhibitors of the SERCaMP assay screened against the NCATS CANVASS Library (AID 1347390).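 Note: light from luciferase secreted into medium read as a measure of general secretion; series mostly up to about 77 µM.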 Summed up: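 SH-SY5Y-GLuc STOP cells; 4 h attach; cpds 0.001 - 77 uM (qHTS, 11 pts), 20 h 37C/5% CO2; coelenterazine in glow buffer; luminescence, 5 s exposure.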
Test [14] is described as follows: qHTS for activators of Nrf2/ARE signaling pathway screened against the NCATS CANVASS Library (AID 1347391). Note: nearly all actives have a fitted effect of over 60% in size. The method in brief:
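HepG2 ARE-bla; cpd 11-pt qHTS, 16 h 37C/5% CO2; CCF4 substrate 2 h RT; read ex 405 / em 460 + 530 nm. Viability by CellTiter-Glo luminescence, 30 min RT.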

Test [15] can be described thus: qHTS for activators of dead-cell proteases activity screened against the NCATS CANVASS Library (AID 1347392).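 Note: luminescence from protease leaking out of membrane-damaged cells cleaving impermeant substrate; rising signal means more cytotoxicity.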 The method in brief:
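Cytotoxicity in HepG2 cells was assessed by released protease cleaving AAF-aminoluciferin, with luminescence as signal. Exposure lasted 5 h at 37C across an 11-point series.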

Test [16] is described as follows: qHTS for inhibitors of ER calcium dysfunction: SERCaMP assay screened against the NCATS CANVASS Library (AID 1347393). Note: potency is the fitted concentration of half-maximal effect; nearly all actives have a fitted effect of over 40% in size. The method in brief: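 qHTS in SH-SY5Y reporter cells: 16 h compound pretreatment, 4 h thapsigargin, then secreted Gaussia luciferase measured by luminescence.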
A short description of test [17]: Vero-766 cells viability qHTS against the NCATS CANVASS Library: Counterscreen for Zika virus inhibition assay (AID 1347394). Note: series mostly up to about 46 µM; nearly all actives have a fitted effect of over 60% in size. The method in brief:
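Vero 766, no virus; 1000 cells/well; o/n attach; cpd 11-pt; 72 h, 37C, 5% CO2; CTG luminescence; cell-free media wells = 100% inhibition.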

Test [18] is described as follows: qHTS for inhibitors of Wild type Zika virus screened against the NCATS CANVASS Library (AID 1347396).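 Note: ATP luminescence of surviving cells so rescue from viral cell killing; series mostly up to about 46 µM.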 The method in brief:
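Vero 766 (African green monkey) cells, 1000 per well, attached overnight, then compounds were added in an 11-point series before wild-type Zika virus infection. After 72 h at 37C, cell viability was read as CellTiter Glo luminescence.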

Test [19] can be described thus: Viability qHTS for inhibitors of the SERCaMP assay screened against the NCATS CANVASS Library (AID 1347400). Note: series mostly up to about 92 µM; nearly all actives have a fitted effect of over 70% in size. The method in brief: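 CellTiter-Glo luminescence readout after 48 h compound exposure (11-pnt qHTS series) of SH-SY5Y-GLuc SERCaMP MJH297 cells seeded at 1000 cells/well; bortezomib positive control.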
Test [20] can be described thus: Redox Reaction Profiling qHTS: Assay Interference Panel against the NCATS CANVASS Library (AID 1347401). Summed up:
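Quantitative HTS over an 11-point series was run in HEPES pH 7.3 with 50 mM NaCl, 200 uM DTT and 5 uM resazurin. Initial and 15-min resorufin fluorescence readings were taken.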

Records with an inconclusive call do not appear. Calls of active or inactive are those of the source. Calls come from the whole dose curve; as a rule, active = well fitted curve in the direction sought with a large enough effect; inconclusive = small, poorly fitted or top-dose-only effect, or another doubt; inactive = no such curve, though single readings can be large; an effect the other way counts as inactive or inconclusive.

Sequence of Protein phosphatase 1D (Homo sapiens) (O15297 whole entry, looked up): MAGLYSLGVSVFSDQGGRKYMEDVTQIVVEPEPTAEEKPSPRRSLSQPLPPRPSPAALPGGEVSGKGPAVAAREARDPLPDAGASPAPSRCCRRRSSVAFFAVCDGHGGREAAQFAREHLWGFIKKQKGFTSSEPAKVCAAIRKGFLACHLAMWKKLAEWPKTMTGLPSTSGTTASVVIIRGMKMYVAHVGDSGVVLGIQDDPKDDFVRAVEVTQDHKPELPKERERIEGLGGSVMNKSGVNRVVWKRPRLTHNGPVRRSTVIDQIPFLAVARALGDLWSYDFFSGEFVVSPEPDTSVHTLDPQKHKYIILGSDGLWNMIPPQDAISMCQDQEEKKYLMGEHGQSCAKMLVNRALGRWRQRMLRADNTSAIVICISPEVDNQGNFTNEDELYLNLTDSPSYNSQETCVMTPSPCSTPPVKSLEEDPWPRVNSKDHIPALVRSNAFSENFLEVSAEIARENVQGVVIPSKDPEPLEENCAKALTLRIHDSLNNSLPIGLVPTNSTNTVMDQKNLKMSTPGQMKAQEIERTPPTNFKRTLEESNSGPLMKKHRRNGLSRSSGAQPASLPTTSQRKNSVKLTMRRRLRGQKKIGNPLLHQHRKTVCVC
Sequence of Single-stranded DNA cytosine deaminase (Homo sapiens) (Q9GZX7 whole entry, looked up): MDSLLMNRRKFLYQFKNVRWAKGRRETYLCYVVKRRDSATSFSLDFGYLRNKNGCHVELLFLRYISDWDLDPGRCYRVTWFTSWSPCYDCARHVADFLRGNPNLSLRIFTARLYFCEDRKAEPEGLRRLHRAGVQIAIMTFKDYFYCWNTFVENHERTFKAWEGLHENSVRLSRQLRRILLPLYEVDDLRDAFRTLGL

On to `CCN(CC)CCOC(=O)c1ccc(N)cc1`, for which the Potency entry in test [1], in test [2] and in test [7] was “inactive” each time. The compound was called inactive in test [3], in test [4], in test [5], in [6] and in test [8].
On to `COc1cccc(-c2cc(=O)c3ccccc3o2)c1N`, for which the Potency result in test [1], in test [9] and in [7] was “inactive” throughout. Moreover, the call in [3], in test [6] and in [8] was inactive.
As for `Clc1ccc(Cn2c(CN3CCCC3)nc3ccccc32)cc1`, the Potency result in test [1], in test [2], in test [9] and in [7] was “inactive” throughout. The call in test [3], in [4], in [5], in test [6] and in test [8] was inactive.
As for `O=C1NCC2(CCN(CCc3ccccc3)CC2)O1`, the Potency result in test [1], in test [2] and in test [7] was “inactive” throughout. The compound was called inactive in test [3], in [4], in test [5], in [6] and in test [8].
With `CC(C)NCC(O)COc1cccc2[nH]ccc12` (centres undefined), the Potency entry in test [1], in test [2] and in [7] was “inactive” throughout. Further, the result in test [3], in [4], in [5], in test [6] and in [8] was inactive.
For the compound `O=C(CCCCCCC(=O)Nc1ccccc1)NO`, the Potency is 4.19 µM (active) in [2] and 1.47 µM (active) in test [9]. Moreover, the call in test [4] and in test [5] was inactive.
On to `C[N+](C)(C)CC(=O)O`, for which the Potency result in [2] and in [9] was “inactive” throughout. Further, the compound was classed as inactive in test [4], in test [5] and in test [8].
Take `NCCS`: the Potency entry in test [1], in [2] and in test [7] was “inactive” throughout. For the same compound, the outcome in [3], in [4], in test [5], in [6] and in test [8] was inactive.
Regarding `CCCCC1C(=O)N(c2ccccc2)N(c2ccccc2)C1=O`, in test [1], the Potency is 15.8 µM (active). In addition, the outcome in test [3], in test [6] and in [8] was inactive. The Potency result in test [7] is “inactive”.
`CCN(CC)C(=O)c1ccc(O)c(OC)c1`: the Potency entry in [1], in test [2] and in test [7] was “inactive” in each case. The compound was classed as inactive in test [3], in test [4], in [5], in test [6] and in test [8].
Regarding `COC(=O)[C@@H]1[C@H]2C[C@H]3c4[nH]c5ccccc5c4CCN3C[C@@H]2CC[C@@H]1O`, the outcome in test [10], in [11], in test [12], in test [13], in test [14] and in [15] was inactive. Besides, the call in [17], in test [18], in test [19], in [3], in test [4] and in [5] was inactive. In addition, the call in test [6] and in [8] was inactive. In test [16], the Potency was 30.5 µM (active). Also, the Potency result in test [20], in [1], in test [2], in [9] and in [7] was “inactive” in each case.
